We go through 33 compounds from ChEMBL document CHEMBL4513149, “CO-ADD screening of MMV (CH) - MMV compounds” (2021).

The subject of one assay is Klebsiella pneumoniae. The conditions noted are these: Concentration 20 uM; ASSAY_TEST Inhibition of Bacterial Growth; detection method Absorption (OD600); MEDIA CAMHB; plate type 384well; NBS; CORNING #3640; time 18 hr.
Another assay deals with Candida albicans. The note with it: 20 µM.
In a further assay the test system is Cryptococcus neoformans. The note with it: Concentration 20 uM; ASSAY_TEST Inhibition of Fungal Growth; detection method Resazurin; Absorption (OD600-OD570); plate type 384well; NBS; CORNING #3640.

Results with a measured potency or affinity are listed apart.

Broadly, the Inhibition is the relative decrease from the control value, in per cent. Consider `COCC(C)NC(=O)CSc1ncnc2sc(-c3ccccc3)cc12` (centres undefined), for which the Inhibition in the assay on Klebsiella pneumoniae stood at 18.05%; in the assay on Candida albicans, 9.04%; in the assay on Cryptococcus neoformans, 0.58%.

Take `CCC(NC(=O)c1ccccc1NC(=O)c1ccc(C)cc1)C(=O)OC` (centres undefined): the Inhibition in the assay with Klebsiella pneumoniae was 8.73%; with Candida albicans, 4.2%; with Cryptococcus neoformans, -3.77%.

Take `Cc1nnc(NC(=O)c2cn(-c3ccccc3)nc2-c2ccccc2C)o1`: the results for the Inhibition in the assay with Klebsiella pneumoniae, in the assay on Candida albicans and with Cryptococcus neoformans were 13%, 4.27% and -7.03%, respectively.

As to `O=C1N(Cc2cc3ccccc3s2)CC2CN(Cc3ccccc3)CCN12` (centres undefined), the Inhibition is 2.73% in the assay on Klebsiella pneumoniae, 2.62% with Candida albicans and -4.73% in the assay on Cryptococcus neoformans.

`Cl.O[C@@H](c1cc(C(F)(F)F)nc2c(C(F)(F)F)cccc12)[C@H]1CCCCN1`: the Inhibition is -6.56% in the assay on Klebsiella pneumoniae, 6.48% in the assay on Candida albicans and 1.73% in the assay on Cryptococcus neoformans.

Turning to `CC(Oc1ccccc1)C(=O)Nc1nc(-c2ccccn2)cs1` (centres undefined), the Inhibition in the assay on Klebsiella pneumoniae was -2.79%; with Candida albicans, -0.26%; in the assay on Cryptococcus neoformans, -5.96%.

`NCCC(O)C(=O)N[C@@H]1C[C@H](N)[C@@H](OC2O[C@H](CN)[C@@H](O)[C@H](O)[C@H]2O)[C@H](O)C1OC1O[C@H](CO)[C@@H](O)[C@H](N)[C@H]1O.O=S(=O)(O)O.O=S(=O)(O)O` (some centres undefined): the figures for the Inhibition in the assay with Klebsiella pneumoniae, in the assay on Candida albicans and in the assay on Cryptococcus neoformans were 11.78%, 2.46% and -2.57%, respectively.

Turning to `O=C(NC1CC1)c1ccc(CSCc2ccccc2Cl)o1`, the Inhibition in the assay with Klebsiella pneumoniae is 1.21%; in the assay on Candida albicans, 7.77%; in the assay with Cryptococcus neoformans, -0.4%.

Consider `CNC1C(OC2C(OC3C(O)C(O)C(NC(=N)N)C(O)C3NC(=N)N)OC(C)C2(O)C=O)OC(CO)C(O)C1O.CNC1C(OC2C(OC3C(O)C(O)C(NC(=N)N)C(O)C3NC(=N)N)OC(C)C2(O)C=O)OC(CO)C(O)C1O.O=S(=O)(O)O.O=S(=O)(O)O.O=S(=O)(O)O` (centres undefined), for which the Inhibition is -10.2% in the assay on Klebsiella pneumoniae, 2.09% in the assay on Candida albicans and -8.51% with Cryptococcus neoformans.

With `O=C(NCCN1CCCC1)c1cc(NCCN2CCOCC2)nc2ccc(Cl)cc12`, the Inhibition is 16.49% in the assay with Klebsiella pneumoniae, 2.97% with Candida albicans and -7.83% in the assay with Cryptococcus neoformans.

`Nc1nc(N)c2c3c(sc2n1)CN(Cc1ccccc1)CC3`: the Inhibition in the assay with Klebsiella pneumoniae is 10.27%; in the assay with Candida albicans, 2.79%; in the assay with Cryptococcus neoformans, -1.76%.

On to `O=C(Nc1nnc(S)s1)c1cc(Br)ccc1Cl`, for which the Inhibition with Klebsiella pneumoniae is 6.18%; with Candida albicans, 4.73%; in the assay on Cryptococcus neoformans, -3.6%.

On to `Cc1ccc(S(=O)(=O)N2CCN(C(=O)c3cc(-c4ccccc4)n[nH]3)CC2)cc1`, for which the Inhibition is -15.32% in the assay with Klebsiella pneumoniae, 6.95% in the assay with Candida albicans and -7.39% in the assay with Cryptococcus neoformans.

Turning to `COC(=O)c1c(NC(=O)c2cc3ccccc3oc2=O)sc2c1CCN(Cc1ccccc1)C2`, the Inhibition with Klebsiella pneumoniae was 12.75%; in the assay with Candida albicans it was 2.23%; with Cryptococcus neoformans, -2.1%.

With `COc1ccc(-c2onc(C(F)(F)F)c2-c2ccc(Cl)cc2)c(O)c1`, the Inhibition with Klebsiella pneumoniae was determined as 9.85%; in the assay on Candida albicans, 2.64%; with Cryptococcus neoformans, 8.78%.

On to `OC[C@H]1O[C@@H](n2c3ccc(Cl)cc3c3c(-c4cc5ccccc5o4)ncnc32)C(O)[C@H]1O` (some centres undefined), for which the Inhibition in the assay on Klebsiella pneumoniae worked out at 8.56%; in the assay with Candida albicans, 8.5%; in the assay with Cryptococcus neoformans, 3.55%.

With `COc1cc2ncnc(NC3CCN(Cc4ccccc4)CC3)c2cc1OC`, the Inhibition was 10.11% in the assay on Klebsiella pneumoniae, 2.88% in the assay with Candida albicans and 4.42% with Cryptococcus neoformans.

Take `O=C(Nc1nc(-c2ccccn2)cs1)C1CC1c1ccccc1F` (centres undefined): the Inhibition is 21.19% with Klebsiella pneumoniae, 5.33% in the assay on Candida albicans and -9.59% with Cryptococcus neoformans.

Regarding `CCOC(=O)c1noc(N)c1-c1ccccc1`, the Inhibition with Klebsiella pneumoniae is 13.91%; in the assay with Candida albicans, 3.66%; in the assay on Cryptococcus neoformans, -9.75%.

In the case of `Cc1cc(OCC(=O)NCc2ccccc2)c2cc(Br)ccc2n1`, the Inhibition with Klebsiella pneumoniae is 6.14%; in the assay on Candida albicans it was 0.18%; in the assay on Cryptococcus neoformans, -5.48%.

As for `O=C(NC1CCCCC1)N1CCN(Cc2ccc3c(c2)OCO3)CC1`, the Inhibition in the assay with Klebsiella pneumoniae is 10.77%; in the assay with Candida albicans, 0.64%; in the assay on Cryptococcus neoformans it was -16.64%.

`NS(=O)(=O)c1cccc(-c2ccc3ncc(N4CCOCC4)nc3c2)c1`: the figures for the Inhibition in the assay with Klebsiella pneumoniae, in the assay with Candida albicans and with Cryptococcus neoformans were 17.56%, 4.12% and -9.08%, respectively.

Regarding `COc1ccc(OC(C)C(=O)Nc2ccc(Cl)cc2C)cc1` (centres undefined), the Inhibition came out at 4.92% in the assay with Klebsiella pneumoniae, 7.33% in the assay with Candida albicans and 5.96% in the assay with Cryptococcus neoformans.

For `CS(=O)(=O)c1cccc(-c2cnc3[nH]cc(-c4ccc(CCC(=O)O)cc4)c3c2)c1`, the Inhibition was 6.09% with Klebsiella pneumoniae, 11.3% with Candida albicans and -4.04% in the assay on Cryptococcus neoformans.

Take `Cc1cc(O)nc(-n2nc(C)cc2C)n1`: the Inhibition was 12% in the assay with Klebsiella pneumoniae, 69.6% in the assay on Candida albicans and -1.19% with Cryptococcus neoformans.

With `CCOc1ccc(OCC(=O)Nc2cc(C)cc(C)c2)cc1`, the Inhibition with Klebsiella pneumoniae was 6.85%; with Candida albicans, 9.23%; in the assay on Cryptococcus neoformans, -6.41%.

Regarding `Nc1ncc(Br)cc1-c1nc2cc(Cl)cnc2[nH]1`, the Inhibition with Klebsiella pneumoniae was found to be 20.39%; in the assay on Candida albicans it was 9.81%; in the assay with Cryptococcus neoformans, 7.04%.

Regarding `Nc1nccc2ccc(-c3ccc4nccn4c3)cc12`, the Inhibition in the assay with Klebsiella pneumoniae was 18.72%; in the assay on Candida albicans, 2.07%; with Cryptococcus neoformans, -1.17%.

With `CC(C)(C)c1cc(C(=O)N2CCN(c3nccnc3C#N)CC2)n(Cc2ccccc2)n1`, the Inhibition in the assay on Klebsiella pneumoniae was 14.9%; with Candida albicans, 6.36%; with Cryptococcus neoformans, 1.25%.

Take `Cc1cc(C)n2nc(C(=O)Nc3cc(C(F)(F)F)ccc3N3CCOCC3)nc2n1`: the Inhibition in the assay on Klebsiella pneumoniae was 15.61%; in the assay on Candida albicans, 5.28%; in the assay on Cryptococcus neoformans, -4.53%.

As to `CC1=Nc2ccc(Cl)cc2C(c2ccccc2)N1CCNC(=O)CN(C)C` (centres undefined), the Inhibition worked out at 16.36% with Klebsiella pneumoniae, 1.95% with Candida albicans and 10.1% with Cryptococcus neoformans.

Turning to `COc1cccc(OCC(=O)c2ccc(Br)cc2)c1`, the Inhibition in the assay on Klebsiella pneumoniae was -4.37%; with Candida albicans, 4.44%; in the assay on Cryptococcus neoformans, -12.88%.

Consider `CNC(=O)CNc1nc(-c2ccccn2)nc2scc(-c3ccccc3)c12`, for which the Inhibition in the assay with Klebsiella pneumoniae is 15.46%; with Candida albicans it was 0.88%; with Cryptococcus neoformans it was -5.07%.
